Screen size: about 320,000 compounds; about 2,100 (0.66%) were called active. Not shown: some 53% with an inconclusive outcome. This is one part of a sample in which actives are shown more often than they occur. Calls follow the shape of the dose curve; as a rule, active = well fitted inhibition curve with a large enough effect in the signal ratio, with a control signal flat (not every such curve was filed as active); inconclusive = small, poorly fitted or top-dose-only effect, or effect the other way, or a change in a side signal; inactive = flat fitted curve, though single readings scatter; the % refers to the signal ratio.
assay: qHTS Assay for Lipid Storage Modulators in Drosophila S3 Cells; conditions: BODIPY lipid droplet fluorescence, 18-24 h, cells fed with added oleic acid; cell number change: measured here: cell count max response; series mostly up to 46.1 µM; lipid storage change, negative = inhibition: at the top concentration;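 as to cell number change: cells counted by Cell Tracker Red CMTPX staining in the red channel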; as to lipid storage change, negative = inhibition: % is scaled to controls: 0 for no effect and ±100 for the full control effect
Method in brief: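 Drosophila S3 cells loaded with oleic acid (400 uM, as added) and compounds at several concentrations; lipid droplets imaged by 488-nm laser-scanning cytometry, 500–530 nm intensity and object ratio to cell channel. Percent activity normalized to 20 uM Triacsin C.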
Potency is read from the fitted curve at half-maximal effect.

Question: Which “lipid storage change, negative = inhibition” value does the source give for `COc1ccc(C2=NS(=O)(=O)N(C)C(C(=O)Nc3cc(C)ccc3O)=C2)cc1OC` here?
Answer: Its value is 4.1% (inactive).

Question: And the cell number change?
Answer: The cell number change was 4.03%.

Question: With `O=C(NC(Cc1ccccc1)C(=O)O)C1CCCCC1` (configuration not stated) as the compound, how does the “lipid storage change, negative = inhibition” value read?
Answer: The value was -0.512% (inactive).

Question: What about the cell number change of the same compound?
Answer: The cell number change was -3.98%.

Question: Which “lipid storage change, negative = inhibition” value does the source give for `COC(=O)CCCCCCCCCC[N+]1(C)CCCCC1` here?
Answer: Its value is 7.23% (inactive).

Question: What about the cell number change of the same compound?
Answer: Its cell number change is 12.8%.

Question: Which results are given for `O=C1CCCC(=O)N1c1ccc(N2CCN(c3ccc([N+](=O)[O-])cc3)CC2)c([N+](=O)[O-])c1`?
Answer: Potency: 20.6 µM (active); cell number change: -26.2%

Question: Which “lipid storage change, negative = inhibition” value does the source give for `O=C(NC(Cc1c[nH]c2ccccc12)C(=O)O)c1ccc(F)cc1` (configuration not stated) here?
Answer: The value was -8.21% (inactive).

Question: And the cell number change?
Answer: Its cell number change is -8.38%.

Question: With `Cc1ccc(-c2nnc(N3CCCCC3)c3ccccc23)cc1` as the compound, how does the “lipid storage change, negative = inhibition” value read?
Answer: The value was -16.3% (inactive).

Question: What about the cell number change of the same compound?
Answer: Its cell number change is -9.5%.

Question: For `COc1cc(OC)c(/C=N/NC(=O)Cn2nc([N+](=O)[O-])cc2C)c(OC)c1`, which “lipid storage change, negative = inhibition” value is on record?
Answer: The value was 8.36% (inactive).

Question: What does the source list for `CC1CCN(C(=O)c2cc(Cl)nc3ccccc23)CC1`?
Answer: lipid storage change, negative = inhibition: 13.5% (inactive); cell number change: -4.42%

Question: With `Cc1ccc(C2C(C#N)=C(N)N(c3ncn[nH]3)C3=C2C(=O)CC(C)(C)C3)cc1` (configuration not stated) as the compound, how does the “outcome” value read?
Answer: The value was “inactive”.

Question: Which “lipid storage change, negative = inhibition” value does the source give for `CC(=O)N1CCN(S(=O)(=O)c2c(C)n(C)c(=O)n(C)c2=O)CC1` here?
Answer: Its value is -16.5% (inactive).

Question: What about the cell number change of the same compound?
Answer: The cell number change was 5.18%.

Question: What does the source list for `CC(C)Oc1ccc(C(=O)N2CCN(C(=O)c3ccco3)CC2)cc1`?
Answer: outcome: inactive; cell number change: 19.8%

Question: Which “lipid storage change, negative = inhibition” value does the source give for `C=CCN(Cc1nc(-c2ccccc2)no1)C(=O)c1ccoc1C` here?
Answer: Its value is -4.28% (inactive).

Question: What about the cell number change of the same compound?
Answer: Its cell number change is 33.5%.

Question: Which “lipid storage change, negative = inhibition” value does the source give for `S=C1NCCOCCOCCOCCN1` here?
Answer: Its value is -10.2% (inactive).

Question: And the cell number change?
Answer: The cell number change was -10.7%.

Question: With `Cc1ccc2c(c1)S/C(=C/c1ccc[n+](CCO)c1)N2C` as the compound, how does the “lipid storage change, negative = inhibition” value read?
Answer: Its value is -3.25% (inactive).

Question: And the cell number change?
Answer: Its cell number change is 5.41%.

Question: What does the source list for `COC(=O)C1=C(C)N=C2SC(C#N)=C(N)N2C1c1ccc(OC)cc1` (configuration not stated)?
Answer: Potency: 11.6 µM (active); cell number change: -10.8%

Question: With `O=C(c1nc2ccccn2c1CNCCCn1ncc2ccccc21)N1CCOCC1` as the compound, how does the “lipid storage change, negative = inhibition” value read?
Answer: The value was 7.24% (inactive).

Question: And the cell number change?
Answer: The cell number change was 25.5%.

Question: For `CCOc1ccccc1CNCc1ccc(C(=O)O)cc1`, which “lipid storage change, negative = inhibition” value is on record?
Answer: The value was 16% (inactive).

Question: What about the cell number change of the same compound?
Answer: Its cell number change is 10.5%.

Question: What does the source list for `CCn1c(CCNC(=O)c2ccc(Cl)cc2)n[nH]c1=S`?
Answer: Potency: 1.84 µM (active); cell number change: 24.6%

Question: With `Cc1cc(C)cc(Nc2cnn(C34CC5CC(CC(CC(=O)O)(C5)C3)C4)c(=O)c2Cl)c1` as the compound, how does the Potency read?
Answer: The Potency was 18.4 µM (active).

Question: What about the cell number change of the same compound?
Answer: Its cell number change is -2.34%.

Question: Which results are given for `CCOC(=O)C1CCN(CC(O)COCc2ccc(Cl)cc2)CC1` (configuration not stated)?
Answer: Potency: 18.4 µM (active); cell number change: 16.5%

Question: For `c1cnc(N2CCN(c3ccc4ccccc4n3)CC2)nc1`, which Potency is on record?
Answer: The Potency was 0.651 µM (active).

Question: What about the cell number change of the same compound?
Answer: Its cell number change is 23.8%.

Question: What does the source list for `CC(C)(C)c1ccc(OCCC(=O)OCC(=O)Nc2cccnc2Cl)cc1`?
Answer: lipid storage change, negative = inhibition: -4.76% (inactive); cell number change: -11.9%

Question: Which “outcome” value does the source give for `CC(C)[C@H](NC(=O)NC1CCN(Cc2ccccc2)CC1)C(=O)O` here?
Answer: The value was “inactive”.

Question: And the cell number change?
Answer: Its cell number change is 11.2%.

Question: With `COC(=O)Nc1c(C(=O)OC)cc(OC)c(OC)c1OC` as the compound, how does the Potency read?
Answer: Its Potency is 16.4 µM (active).

Question: What about the cell number change of the same compound?
Answer: Its cell number change is -8.23%.

Question: Which “outcome” value does the source give for `C/C(N)=C(/C#N)C(=O)COC(=O)c1ccc(NC(N)=O)cc1` here?
Answer: The value was “inactive”.

Question: And the cell number change?
Answer: Its cell number change is 13.4%.

Question: With `Cc1cc(C)c(S(=O)(=O)Nc2nnc(CC(C)C)s2)c(C)c1` as the compound, how does the “outcome” value read?
Answer: The value was “inactive”.

Question: And the cell number change?
Answer: Its cell number change is -5.67%.

Question: Which results are given for `CN(C)S(=O)(=O)c1cccc(C(=O)NCCNC(=O)c2cccc(S(=O)(=O)N(C)C)c2)c1`?
Answer: lipid storage change, negative = inhibition: -11.8% (inactive); cell number change: -23.4%

Question: For `Cc1cc(/C=C2/C(=O)N(C)C(=S)N2C)ccc1N1CCCC1`, which Potency is on record?
Answer: Its Potency is 4.47 µM (active).

Question: What about the cell number change of the same compound?
Answer: Its cell number change is -25.4%.

Question: With `CCN(CC)CCCNc1oc(-c2ccc(OC)c(OC)c2)nc1C#N` as the compound, how does the “outcome” value read?
Answer: Its value is “inactive”.

Question: And the cell number change?
Answer: The cell number change was 24.5%.

Question: With `CC(C)Oc1ccc(C(=O)Nc2ccc3c(c2)n(C)c(=O)n3C)cc1` as the compound, how does the Potency read?
Answer: Its Potency is 18.4 µM (active).

Question: And the cell number change?
Answer: Its cell number change is -24.3%.

Question: Which Potency does the source give for `CS(=O)(=O)c1ccccc1C(=O)Nc1cccc(-c2nc3ccccc3o2)c1` here?
Answer: Its Potency is 13 µM (active).

Question: What about the cell number change of the same compound?
Answer: The cell number change was -20.6%.

Question: Which results are given for `CC(=O)NS(=O)(=O)c1ccc(NC(=O)c2cc(-c3ccc(C)cc3)nc3ccccc23)cc1`?
Answer: lipid storage change, negative = inhibition: 0.28% (inactive); cell number change: 13.2%

Question: With `NNC(=O)c1ccc2[nH]c3c(c2c1)CCCC3` as the compound, how does the “outcome” value read?
Answer: Its value is “inactive”.

Question: And the cell number change?
Answer: The cell number change was 7%.

Question: With `OCCC1CN(Cc2ccncc2)CCN1C1CCCC1` (configuration not stated) as the compound, how does the “outcome” value read?
Answer: The value was “inactive”.

Question: What about the cell number change of the same compound?
Answer: The cell number change was -1.79%.

Question: With `CCCCNC(=O)C1CCN(S(=O)(=O)c2c(C)noc2/C=C\c2ccc(OC)cc2)CC1` as the compound, how does the cell number change read?
Answer: Its cell number change is 0.864%.

Question: And the lipid storage change, negative = inhibition?
Answer: Its lipid storage change, negative = inhibition is -15.3% [at 9.22 µM] (inactive).

Question: Which “outcome” value does the source give for `O=C(Nc1c2c(nn1-c1ccccc1)CS(=O)C2)c1ccco1` (configuration not stated) here?
Answer: The value was “inactive”.

Question: What about the cell number change of the same compound?
Answer: The cell number change was -4.99%.

Question: For `COc1ccccc1Oc1nc([N+](=O)[O-])nn1CC(N)=O`, which “lipid storage change, negative = inhibition” value is on record?
Answer: Its value is 22.6% (inactive).

Question: And the cell number change?
Answer: Its cell number change is -6.43%.

Question: For `CCN(CC)c1ccc(/C=N/n2c(C)cc(C)cc2=O)cc1`, which “lipid storage change, negative = inhibition” value is on record?
Answer: The value was 18.4% (inactive).

Question: And the cell number change?
Answer: The cell number change was 0.542%.

Question: With `COc1ccc(-n2c(=O)c3ccccc3n(CC(=O)NC3CCCCC3)c2=O)c(OC)c1` as the compound, how does the “lipid storage change, negative = inhibition” value read?
Answer: Its value is 21.5% (inactive).

Question: For `COc1ccc(OCC(=O)NNC(=O)Cn2c(=O)cnc3ccccc32)cc1`, which “lipid storage change, negative = inhibition” value is on record?
Answer: Its value is 18.9% (inactive).

Question: And the cell number change?
Answer: Its cell number change is 2.51%.

Question: Which “lipid storage change, negative = inhibition” value does the source give for `O=c1[nH]c(/C=C/c2cccc3ccccc23)nc2ccccc12` here?
Answer: The value was -10.1% (inactive).

Question: What about the cell number change of the same compound?
Answer: Its cell number change is 1.01%.

Question: Which results are given for `CCCCC1C2C(=O)N(c3ccccc3)C(=O)C2ON1c1ccccc1` (configuration not stated)?
Answer: lipid storage change, negative = inhibition: 14.1% (inactive); cell number change: -1.39%

Question: With `Cc1cc(C)c2nc(N(CCCN(C)C)C(=O)C3=COCCO3)sc2c1` as the compound, how does the “lipid storage change, negative = inhibition” value read?
Answer: The value was -22.2% (inactive).

Question: What about the cell number change of the same compound?
Answer: The cell number change was -20%.

Question: With `COC(=O)C(C)Sc1nnc(SC(C)C(=O)OC)s1` (configuration not stated) as the compound, how does the “outcome” value read?
Answer: The value was “inactive”.

Question: What about the cell number change of the same compound?
Answer: Its cell number change is 26.4%.

Question: With `Cc1cc2c(cc1S(=O)(=O)Nc1cccc(C)c1C)n(C)c(=O)c(=O)n2C` as the compound, how does the Potency read?
Answer: Its Potency is 9.2 µM (active).

Question: What about the cell number change of the same compound?
Answer: The cell number change was -26.2%.

From PubChem BioAssay AID2685 (National Center for Advancing Translational Sciences (NCATS), 2010)
